# According to PubChem BioAssay AID651871 (Sanford-Burnham Center for Chemical Genomics, 2012):
# Several values for one entry are separate records, joined by “and”; a condition that tells them apart may be missing. Equal values may be shown once.
# System: HL-1
# Test: protection of cardiomyocytes from stress damage, SAR follow-up, cell-based, panel, H9c2 and HL-1, ATP luminescence, set 2 (AID 651871);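 further: cells exposed to stressor for 2 h before ATP readout; reference of the scale not given here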
# Details: H9c2/HL-1 cardiomyocytes, 2-deoxyglucose stress, with 2-deoxyglucose, run 15, at 19.8 µM (top of the series)
compound,measurement,value
COc1ccc2c(c1OC)C(=O)N1c3ccccc3C(=O)N(Cc3cccc(Cl)c3Cl)C21 (stereo unspecified),activity (protection/inhibition),69.2% and 28.8%
